In PubChem BioAssay (NCI):
Compounds without any hit were thinned out: in the full panel of roughly 83,000, 20% have a hit.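 Method: cells in 96-well plates; compound added at one concentration; 48 h incubation; percent growth measured; values under 10 scored active.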 Unmarked numbers belong to inactive results. Activity calls are given as the source filed them.

How the values were obtained:
Experiment in all cases: NCI-60 one-dose screen, 48 h (100 = growth as untreated, 0 = no growth, -100 = all killed)
Details in all cases: 10 µM unless noted
[1] = tested on: T-47D breast
[2] = tested on: BT-549 breast
[3] = tested on: SW-620 colon
[4] = tested on: MCF7 breast
[5] = tested on: HCT-116 colon
[6] = tested on: HCC-2998 colon
[7] = tested on: KM12 colon
[8] = tested on: MDA-MB-435 melanoma

| Compound | growth [1] | growth [2] | growth [3] | growth [4] | growth [5] | growth [6] | growth [7] | growth [8] |
| --- | --- | --- | --- | --- | --- | --- | --- | --- |
| COc1cc2c(c(OC)c1OC)-c1cc(I)c(O)cc1[C@@H](NC(C)=O)CC2 | 69.5% | 3.61% (active) | 31.4% | 12.5% | 11.9% | 20.8% | 15.1% |  |
| CCOC(=O)c1c[nH]n2c(=S)ncnc12 | 98.7% | 108% | 112% |  | 101% | 112% | 99.9% |  |
| Cc1ccc(S(=O)(=O)Oc2ccc(Br)cc2Br)cc1 | 70.7% |  | 58.6% | 75.7% | 49.3% | 78.3% |  | -46% (active) |
| O=C1COCCN1c1ccc(NCc2cn(Cc3ccc(F)cc3)c3ccccc23)cc1 | -19.8% (active) |  | 28.1% | 4.76% (active) | 6.21% (active) |  |  | 99.1% |
| Cn1cc(-c2nnc(-c3cn(C)c4ncc(Br)cc34)s2)c2cc(Br)ccc21 | 67.6% | 96.2% | 96.4% | 74.1% | 96.4% | 103% | 94.6% |  |
| CCOC(=O)Nc1ccc2c(c1)/C(=N\NC(=S)NC)c1ccccc1-2 | 66.7% | 94% | 93.6% | 74.6% | 87.6% | 88.2% | 71% |  |
| COc1cc(NCc2cn(-c3ccc(C(=O)O)cc3)nc2-c2ccc(C(=O)O)cc2)cc(OC)c1OC | 93.7% | 96.2% | 92% | 93.3% | 97.5% | 104% | 100% |  |
| CC1=CCc2ccccc21 | 96.8% | 93.5% | 95.6% | 90.5% | 101% | 108% | 103% |  |
| C[n+]1cccc(NC(=O)c2ccc3ccc4ccc(C(=O)Nc5ccc[n+](C)c5)nc4c3n2)c1 | 12% | 90.4% | 56% | 54% | 43.1% | 42% | 42.2% |  |
| C[n+]1c2ccccc2nc2c(N)cc(N)cc21 | 54.2% | 46% | 87.1% | 82.7% | 78.2% | 92.4% | 63.8% |  |
| CC(C)CCSC1=CC(=O)c2ccccc2C1=O | -41.4% (active) |  | -16.7% (active) | 42.5% | -100% (active) |  |  | 63.8% |
| COc1cc2c(c(Br)c1N)-c1cc(Br)c(N)cc1C2=O | 18.4% | 77.9% | 75.3% | 3.68% (active) | 62.9% | 52.1% | 66.6% |  |
| COC(=O)[C@]1(C)CC[C@]2(C)CC[C@]3(C)C(=CC(=O)[C@@H]4[C@@]5(C)CCC(=O)NC(C)(C)[C@@H]5CC[C@]43C)[C@@H]2C1 | -10.7% [100 µM] (active) | -78.6% [100 µM] (active) | -54.8% [100 µM] (active) | -49.7% [100 µM] (active) | -72.5% [100 µM] (active) | -89.2% [100 µM] (active) | -80.1% [100 µM] (active) |  |
| Cc1cnc([C@]23CC[C@@H](C)[C@H](C)[C@H]2C2=CC[C@@H]4[C@@]5(C)Cc6c([nH]c7ccccc67)C(C)(C)[C@@H]5CC[C@@]4(C)[C@]2(C)CC3)o1 | 58% [100 µM] | 46.5% [100 µM] | 20.6% [100 µM] |  | 17.3% [100 µM] | 50% [100 µM] | 24.7% [100 µM] |  |
| COc1ccc(-c2c(C)nn3c(NCCN4CCOCC4)cc(C)nc23)cc1OC | 88.2% | 93.3% | 99.4% |  | 90% | 104% | 107% |  |
| O=[N+]([O-])c1cccc(N=NNc2cccc([N+](=O)[O-])c2)c1 | 76.3% | 101% | 91.7% |  | 114% | 104% | 95.2% |  |
| CC(C)(C)c1cc(C(=O)Nc2ccccc2C(=O)NCCN)cc(C(C)(C)C)c1 | -14.6% (active) | 99.2% | -56.8% (active) |  | -94.7% (active) | -59.1% (active) | -62.2% (active) |  |
| CN(C)CCOc1ccc(/C(=C(/CCCl)c2ccccc2)c2ccccc2)cc1 | 25.6% | 46.8% | 15.8% |  | 6.56% (active) | -41.2% (active) | -47.4% (active) |  |
| O=C(NNc1ccc(-c2ccccc2)nn1)c1ccc(F)cc1 | 88.7% | 95.1% | 100% | 91% | 103% | 102% | 102% |  |
| O=S(=O)(/N=c1/n(-c2ccccc2)nc2n1CCN2C1=NCCN1)c1ccc(-c2ccccc2)cc1 | 94% | 97.9% | 98.3% | 97.8% | 95.6% | 101% | 103% |  |
| Nc1cc(C(=O)O)[nH]c(=S)n1 | 105% | 69.1% | 101% | 96.2% | 100% | 95.3% | 98.9% |  |
| C=CCCCCOc1ccccc1-c1cnc(OCCCCC=C)n1C | 61.9% | 96.8% | 30.8% | 42.2% | 61% | 61.1% | 38.4% |  |
| C=C(CC(=O)OC)C(C)=O | 108% | 127% | 102% | 111% | 116% | 112% | 102% |  |
| CCN(CC)c1ccc2cc(C(Nc3ccc(C)cc3)c3nnnn3C(C)(C)C)c(=O)oc2c1 (configuration not stated) | 71.1% | 89.1% | 102% | 81.4% | 87.9% |  | 103% |  |
| CCc1ccc(NC(=O)N[C@@H](Cc2cc(F)cc(F)c2)C(=O)N[C@@H]2C(=O)N3C[C@H](O)C[C@H]3C(=O)N3CCOC[C@H]3C(=O)N[C@@H](C)C(=O)N3C[C@H](C)C[C@H]3C(=O)O[C@H]2C)cc1 | 18.2% | 11.3% | 48.5% | 24.1% | 13.7% |  | 42.7% |  |
| Cc1ccc(-c2cc(-c3ccc(C)cc3)nc(NCCNc3ccnc4cc(Cl)ccc34)n2)cc1 | -69.2% (active) | 57.7% | -64.9% (active) | -77.3% (active) | -84.5% (active) | -80.2% (active) | -73% (active) |  |

| Compound | growth [1] | growth [2] | growth [3] | growth [4] | growth [5] | growth [6] | growth [7] | growth [8] |
| --- | --- | --- | --- | --- | --- | --- | --- | --- |
| COc1ccc(OC)c([N+](=O)[O-])c1C(=O)CNC(C)=O | 103% | 84.5% | 106% |  | 106% | 101% | 106% |  |
| O=c1[nH]cnc2c1ccn2C1OC(CO)C(O)C1O (configuration not stated) | 54.1% | 75.8% | 33.5% | 24.9% | 54.9% | 69.3% | 75.1% |  |
| O=C(Nc1cccc(F)c1)c1cc(=O)[nH]c2cc(Br)ccc12 | 48.1% |  | 27.7% | 17.6% | 19.1% | 65% |  | -21.8% (active) |
| O=C1CC(c2ccccc2)Cc2nc3ccc(Br)cc3cc21 (configuration not stated) | 67.2% | 6.48% (active) | 25.1% | 61.2% | 5.56% (active) | 27% | 8.94% (active) |  |
| COc1ccc2c(c1)C(C)Cc1c(ncnc1-n1cnc3ccccc31)N2C (configuration not stated) | 56.9% |  | 23.8% | 18.6% | 10.3% | 25.4% | 17.8% | 0.335% (active) |
| Nc1nc(N)c2c(n1)NC(c1ccc(F)cc1)C1CCc3ccccc3C1=N2 (configuration not stated) | 49.7% |  | 67.3% | 26.9% | 31.9% | 71.2% | 50.1% | 54.4% |
| CCOc1ccc(/C=C(\C#N)c2cc3ccccc3[nH]2)cc1 | 39.7% |  | 24.6% | 24.7% | 37.1% | 72.5% | 22.5% | -28.8% (active) |
| O=C(OCc1ccc2c(Cl)cc(Cl)c(O)c2n1)N1CCN(C(=O)c2cc3cc(F)ccc3[nH]2)CC1 | 62.2% |  | 16.9% | 14.5% | 5.58% (active) | 22.6% | -15.2% (active) | -54.5% (active) |
| CS(=O)(=O)c1cccnn1 | 95.2% |  | 95.5% | 94% | 96.5% | 110% | 106% | 104% |
| C#CCOc1ccc(C2=NN(CC3CC3)C3N=C(Cl)c4ncn(CC5CC5)c4N23)cc1OCC#C (configuration not stated) | 28.2% |  | 91.8% | 78.8% | 80.5% | 119% | 46.6% | 80.8% |
| CCOC(=O)/C(C#N)=C(\C)CCc1ccccc1 | 98.9% |  | 103% | 91.9% | 87.7% | -6.07% (active) | 113% | 110% |
| CC1(C)OC2[C@@H](CNC(=O)NC(=O)NC(=O)CI)O[C@@H](n3cnc4c(NC(=O)Nc5ccccc5)ncnc43)[C@H]2O1 (some centres not stated) | 49% |  | -41.9% (active) | 33% | 51.2% | 94% | 84.2% | 83.8% |
| Cc1cccc(/C=C2\N=C(c3ccccc3)N(c3ccc(S(N)(=O)=O)cc3)C2=O)c1 | 85.2% |  | 104% | 82.1% | 83.9% | 99.8% | 98.1% | 92.3% |
| Cc1ccc(-c2cc(O)c(-c3ccc(C)cc3C)cc2O)c(C)c1 | 67.1% |  | 56.5% | 49.2% | 23.9% | 77.7% | 55.3% | 66.5% |
| COc1ccc2[nH]c(C(=O)N3CCN(C(=O)OCc4ccc5c(Br)cc(Br)c(O)c5n4)CC3)cc2c1 | -62.5% (active) |  | -70.3% (active) | -58.4% (active) | -87.1% (active) | -90.7% (active) |  | -86.6% (active) |
| CN(Cc1cccc(C(F)(F)F)c1)C(=O)[C@@H](CC(=O)N1CCC(N2CCCCC2)CC1)N1C(=O)[C@@H](N2C(=O)OC[C@@H]2c2ccccc2)[C@H]1/C=C/c1ccccc1 | 76.3% |  | 93.2% | 65.4% | 85.2% | 91.9% | 102% | 73.1% |
| CSc1nc(N)c(N=Nc2ccc(S(=O)(=O)Nc3nnc(C)s3)cc2)c(=O)[nH]1 | 112% |  | 93.4% | 100% | 109% | 117% | 98.6% | 128% |
| O=C(NCCCCCCCNC(=O)OCc1ccc2c(Cl)cc(Cl)c(O)c2n1)OCc1ccc2c(Cl)cc(Cl)c(O)c2n1 | -62.5% (active) |  | -67.3% (active) | -30.2% (active) | -70% (active) | -75.8% (active) | -82.4% (active) | -86.4% (active) |
| CCc1ccc(-c2ccc(COc3ccc(CC4SC(=O)NC4=O)cc3)cc2)cc1 (configuration not stated) | 41% |  | 80.7% | 59.1% | 51% | 89.6% | 64% | 57.9% |
| Cc1ccc(Oc2c(/C=N/NC(=O)Cn3c(=O)sc4ccccc43)c(C)nn2-c2ccccc2)cc1 | 20.4% |  | 68.4% | 31.1% | 37% | 69.2% | 49.3% | 61.7% |
| CCCCC(CCCCCC(CCCC)C1NC(C)Cc2cc(OC)c(OC)cc21)C1NC(C)Cc2cc(OC)c(OC)cc21 (configuration not stated) | -76.8% (active) |  | -80.8% (active) | -95.1% (active) | -97.5% (active) | -97.3% (active) | -94.7% (active) | -73.4% (active) |
| Cn1cc(-c2noc(-c3cn(C)c4ncc(F)cc34)n2)c2ccccc21 | 42.3% |  | 56.1% | 34.1% | 27% | 86.6% | 62.7% | 72.8% |
| CN(C)C(=S)Sc1ccc([N+](=O)[O-])cc1[N+](=O)[O-] | -34.7% (active) |  | -63.1% (active) | 0.536% (active) | -54.4% (active) | 88.9% | 49.1% | 44.4% |
| Nc1nc(Cl)c2ncn(Cc3cc4c(cc3I)OCO4)c2n1 | 30.9% |  | 18.3% | 18.9% | 16.7% | 76.4% | 9.48% (active) | 34.6% |
| O=C(Nc1cc(F)cc2cccnc12)c1cnc(N2CCNCC2)cn1 | 18% |  | 40.9% | 10.2% | 11% | 85.6% |  | 77.3% |
| Cc1ccc2c(c1)/C(=N\N=C/c1cn(C(C)C)c3ccccc13)C(=O)N2 | 24.9% |  | 46.4% | 8.52% (active) | 28.1% | 49.4% | 73.7% | 18.8% |
